Activity calls are given as the source filed them. Rule for the calls: active = hit-call score of the fitted dose curve at least 0.9, where 1 is the maximum; inactive = score below 0.9.
molecular target: human Mitogen-Activated Protein Kinase 11 (MAPK 11), MAPK11 (gene 5600) (UniProt Q15759); test: NVS_ENZ_hMAPK11: NovaScreen (NVS) Enzymatic Assay for human Mitogen-Activated Protein Kinase 11 (MAPK 11)
Procedure: NVS_ENZ_hMAPK11 is a biochemical, single-readout assay that uses extracted gene-proteins in a cell-free assay. Measurements were taken 0 hour after chemical dosing in a 384-well plate.NVS_ENZ_hMAPK11 is one of one assay component(s) measured or calculated from the NVS_ENZ_hMAPK11 assay. It is designed to make measurements of enzyme activity, a form of enzyme reporter, as detected with fluorescence intensity signals by Fluorescence and electrophoretic mobility shift technology.Data from the assay component NVS_ENZ_hMAPK11 was analyzed into 1 assay endpoint. This assay endpoint, NVS_ENZ_hMAPK11, was analyzed in the positive analysis fitting direction relative to DMSO as the negative control and baseline of activity. Using a type of enzyme reporter, loss-of-signal activity can be used to understand changes in the enzymatic activity as they relate to the gene MAPK11. Furthermore, this assay endpoint can be referred to as a primary readout, because this assay has produced multiple assay endpoints where this one serves a enzymatic activity function. To generalize the intended target to other relatable targets, this assay endpoint is annotated to the kinase intended target family, where the subfamily is serine/threonine kinase.
Binding assays used specific radioligands (tritiated, iodinated) with non-radioactive competitive displacement ligands in agonist or antagonist protocols (as indicated) and various reference compounds and inhibitors to titrate specific binding to receptors and transporters. Most enzyme assays (CYPs, kinases, phosphatases, proteases, HDACs) used recombinant protein and specific substrates (fluorescence mostly, some colorimetric and radioactive) and inhibitors, followed by a biochemical separation of substrate and product. All assays for the biochemical HTS were initially run in duplicate at a single concentration (10 uM for CYP450 assays and 25 uM for all others). Assay-chemical combinations meeting a pre-defined threshold (e.g., 30% inhibition and other criteria defined below) were then run in singleton concentration-response format with maximum concentration of 20 uM for CYPs and 50 uM for all others. Each assay was run with positive and negative controls, and concurrent controls on every plate. The follow-up (secondary) screen tested active chemical-pairs in concentration series, as well as a few additional assays not tested in the primary screen, some selected negative inactives, and several cases re-run in the concentration series for confirmatory purposes.

Sequence of human Mitogen-Activated Protein Kinase 11 (MAPK 11), MAPK11 (gene 5600) (Q15759 whole entry, looked up): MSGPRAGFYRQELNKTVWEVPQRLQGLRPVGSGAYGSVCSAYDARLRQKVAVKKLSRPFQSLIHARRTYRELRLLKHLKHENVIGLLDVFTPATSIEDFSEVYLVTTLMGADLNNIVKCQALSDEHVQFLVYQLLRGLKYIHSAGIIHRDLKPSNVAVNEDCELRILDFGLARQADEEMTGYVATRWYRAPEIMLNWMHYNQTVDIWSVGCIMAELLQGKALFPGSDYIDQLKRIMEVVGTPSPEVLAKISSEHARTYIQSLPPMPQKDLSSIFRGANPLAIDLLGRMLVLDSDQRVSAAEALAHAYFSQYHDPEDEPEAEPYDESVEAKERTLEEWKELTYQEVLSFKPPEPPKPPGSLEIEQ

**Q.** For CC(C)(C)C(O)/C(=C\c1ccc(Cl)cc1Cl)n1cncn1 (centres undefined), which outcome is on record?
**A.** inactive

**Q.** COc1nc(C)nc(NC(=O)NS(=O)(=O)c2ccccc2CCC(F)(F)F)n1 was tested. Which outcome did it give?
**A.** inactive

**Q.** How did the outcome turn out when Fc1ccc(Oc2ccnc3cc(Cl)cc(Cl)c23)cc1 was run?
**A.** inactive

**Q.** Which outcome does the source give for C[Si](Cn1cncn1)(c1ccc(F)cc1)c1ccc(F)cc1 here?
**A.** inactive

— PubChem BioAssay AID2283174 (EPA ToxCast)
